Compound activity: PubChem, several laboratories
Hits are enriched below; roughly 22% of the tested compounds scored in any of these assays.
Measles CPE: compounds protecting cells from measles virus cytopathic effect, primary screen, measles RdRp inhibitor project, single point, MLSMR library, absorbance | Measles virus-infected cells, CPE protection | protection (pct of control), % at 4 µM | actives 1.5% (n = 140,000) | AID 841, 2007; in the data active means protection mostly above about 24%, no sharp cut-off; inactive means mostly below about 26%
CYP2C19 act: human CYP2C19 activators, primary screen, biochemical, luminescence; Cytochrome P450 2C19 (Homo sapiens), P33261; recombinant CYP2C19, luciferin-H EGE luminescence; active compounds read high; 0 = fully inhibited enzyme, 1 = untreated enzyme; activation factor at 5 µM; 96,000 tested, under 10 active; AID 1025, 2008;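 active means activation factor of at least 2 at 5 µM in the primary screen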;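 further: 0 = wells with 2.5 mM tranylcypromine and 1 = vehicle-only wells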
CYP2C9 act: human CYP2C9 activators, primary screen, biochemical, luminescence. Cytochrome P450 2C9 (Homo sapiens), P11712. recombinant CYP2C9, luciferin-H conversion; active compounds read high; factor 1 = untreated enzyme, 0 = blocked. activation factor at 5 µM. actives 1.4% (n = 96,000);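 active means activation factor of 2 or more for CYP2C9 at a 5 µM dose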;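 further: 0 = sulfaphenazole-blocked wells and 1 = vehicle-only wells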
Target sequence (P11712 whole entry, looked up): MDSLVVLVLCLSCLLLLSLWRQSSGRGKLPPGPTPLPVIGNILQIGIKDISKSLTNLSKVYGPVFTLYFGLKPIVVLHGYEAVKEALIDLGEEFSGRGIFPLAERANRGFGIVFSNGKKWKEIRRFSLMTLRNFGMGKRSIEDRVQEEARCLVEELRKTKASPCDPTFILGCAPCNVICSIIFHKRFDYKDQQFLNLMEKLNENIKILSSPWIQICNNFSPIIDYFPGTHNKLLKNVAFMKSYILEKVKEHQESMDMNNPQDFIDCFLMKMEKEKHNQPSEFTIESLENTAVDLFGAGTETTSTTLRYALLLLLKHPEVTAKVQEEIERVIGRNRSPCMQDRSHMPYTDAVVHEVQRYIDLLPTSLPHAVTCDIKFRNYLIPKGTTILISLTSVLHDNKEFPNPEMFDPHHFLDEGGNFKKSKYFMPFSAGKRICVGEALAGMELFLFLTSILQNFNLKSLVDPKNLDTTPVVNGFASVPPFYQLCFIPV
CYP2C9 inh: blockers of cytochrome P450 2C9 activity – biochemical, luminescence, ADME assay, primary screen | P11712 | CYP2C9 Supersomes, luciferin-H conversion | inhibition, % at 5 µM | actives 20% (n = 96,000) | AID 777, 2007;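 active means blocking of liver enzyme CYP2C9 beyond about 50% at 5 µM, limit read from the data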
CYP2C19 inh: blockers of cytochrome P450 2C19 activity – biochemical, luminescence, ADME assay, primary screen; CYP2C19 Supersomes, luciferin-H EGE luminescence, 30 min; inhibition, % at 5 µM; actives 21% (n = 96,000); AID 778, 2007;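 active means CYP2C19 inhibition above a set limit at 5 µM in the primary screen, cut at about 50% in these data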;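 further: plate controls were negative control wells for no effect and 2.5 mM tranylcypromine positive control for full effect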
Active calls of the source: *; x = not tested or not shown.

SMILES | Measles CPE | CYP2C19 act | CYP2C9 act | CYP2C9 inh | CYP2C19 inh
COc1cc(OC)cc(C(=O)N[C@H](C(=O)OCC(=O)c2ccc3c(c2)NC(=O)CO3)C(C)C)c1 | 32* | 0.7 | 0.7 | 26 | 29
CNC(=O)CN(c1cc(C)ccc1C)S(C)(=O)=O | 4 | 0.8 | 0.9 | 10 | 21
Cc1ccc2c(C)[nH]c(=O)cc2c1 | 5 | 1 | 1 | 4 | 4
CCCN1C(=O)SC(CC(=O)Nc2ccc(Br)cc2)C1=O (configuration not stated) | 10 | 0.3 | 0.5 | 52* | 70*
COc1ccc(C(=O)N(CN2CCCC2=O)c2ccccc2OC)cc1OC | 23 | 1 | 1 | -1 | 0
O=C(O)C1C2C=CC(C2)C1C(=O)Nc1nccs1 (configuration not stated) | 5 | 0.9 | 1 | 4 | 12
Cc1ccc(NC(=O)c2ccc3c(c2)N(CC(=O)N2CCCCC2)C(=O)C(C)(C)O3)cc1 | 9 | 0.4 | 0 | 99* | 58*
C=CCOc1ccc(C2C(C#N)=C(N)N(Nc3ccccc3)C3=C2C(=O)CCC3)cc1OC (configuration not stated) | 17 | 0.9 | 0.3 | 70* | 14
CCCc1cc(=O)n2[nH]c(-c3ccc(Br)cc3)cc2n1 | 11 | x | x | x | x
COC(=O)c1ccccc1NC(=O)CSc1nnc(COc2cccc(OC)c2)n1C | 5 | 0.7 | 0.8 | 25 | 32
CCOC(=O)CSc1ncc(-c2ccccc2)nn1 | 27 | 0.3 | 0.5 | 46 | 70*
O=C(C1CCCN(S(=O)(=O)c2cccc3nsnc23)C1)N1CCc2ccccc2C1 (configuration not stated) | 4 | 0.6 | 0.8 | 15 | 44
Cc1onc(-c2ccccc2)c1C(=O)Nc1sc2c(c1C#N)CCC(C)C2 (configuration not stated) | 12 | 0.8 | 0.1 | 92* | 21
COC(=O)/C(=C1/Oc2cc(C)oc(=O)c2S1)C(F)(F)F | 0 | x | x | x | x
CCn1nc(C)c(/C=N\NC(=O)c2ccc3c(c2)OCO3)c1C | 6 | 0.9 | 1 | 4 | 10
Fc1ccc(Cn2nnnc2CN2CCc3ccccc3C2)cc1 | 19 | 0.4 | 0.5 | 47 | 58*
O=C(NCc1ccccc1F)C1CCCN1C(=O)NC1CCCCC1 (configuration not stated) | 11 | x | x | x | x
Cc1nonc1OCC(C)(COc1nonc1C)NC(=O)c1ccc(Cl)cc1 | 9 | x | x | x | x
CCOC(=O)c1oc2cccc(O)c2c1CN(Cc1ccccc1)C(C)=O | 6 | 0.3 | 0.7 | 25 | 67*
CCOCC(=O)Nc1c(C(=O)OCC)oc2ccccc12 | 22 | 1.1 | 0.9 | 8 | -6
O=C(CCCN1C(=O)c2ccccc2C1=O)N1CCc2ccccc2C1 | 32 | 0.5 | 0.9 | 13 | 50*
Cc1cccc(NC(=O)CCCSc2nc3ccccc3[nH]2)c1 | 5 | x | x | x | x
COc1ccc(C(c2nnnn2C2CCCCC2)N2CCN(c3ccccc3)CC2)cc1 (configuration not stated) | x | 0.3 | 0.3 | 75* | 72*
COc1ccc(-c2nnn(CC(=O)N(C3CCCC3)C(C)C(=O)NC3CCCC3)n2)cc1OC (configuration not stated) | 8 | 0.2 | 0.4 | 59* | 81*
Cn1c(NC(=O)CCC2CCCCC2)cc(=O)n(C)c1=O | 14 | 0.3 | 0.3 | 67* | 74*
SMILES | Measles CPE | CYP2C19 act | CYP2C9 act | CYP2C9 inh | CYP2C19 inh
N#Cc1cc2c(nc1SCc1ccncc1)CCC2 | 5 | 0 | 0.1 | 87* | 100*
O=C(O)c1cccc(NC(=O)c2ccc3c(c2)C(=O)N(CC2CCCO2)C3=O)c1 (configuration not stated) | 13 | 0.2 | 0.3 | 73* | 77*
Cc1ccc(CSCCNC(=O)c2ccccc2)cc1 | 4 | x | x | x | x
COc1cc(C)nc(NCc2ccccc2)n1 | 1 | 0.4 | 0.6 | 44 | 61*
COCCNc1ncnc2nc[nH]c12 | 17 | 1.1 | 1 | -2 | -11
CCCn1c(=O)c2ccccc2n2c(SCc3c(C(=O)OCC)oc4ccccc34)nnc12 | 3 | 0.4 | 0.4 | 64* | 59*
Cc1ccccc1N(CC(=O)NCc1ccncc1)S(C)(=O)=O | 10 | 0 | 0.1 | 86* | 97*
COc1ccc2[nH]c(=O)c(CN(C3CCCCC3)C(c3nnnn3Cc3ccco3)C(C)C)cc2c1 (configuration not stated) | 12 | 0.4 | 0.1 | 95* | 60*
